# Screening data (PubChem)
# dFosB activator = activators of delta FosB homodimer, primary screen, biochemical, fluorescence polarization, TAMRA-CDK5 oligo, single point | 340,000 tested, 0.99% active | activation, % at 25 µM | purified delta FosB; percent of positive-control signal above neutral wells | AID 493131, 2011;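 active = mean activation above about 17%, with every replicate also reaching it, limit read from the data, passing the limit was not always enough; inconclusive = only one of the two conditions met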
# RAD54 inh = inhibitors of human RAD54 branch migration, primary screen, biochemical, fluorescence, single point; DNA repair and recombination protein RAD54-like (Homo sapiens), Q92698; RAD54 Holliday junction branch migration, FAM/BHQ fluorescence; inhibition, % at 10.4 µM; 360,000 tested, 0.14% active; AID 602329, 2012;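 active = mean normalized replicate activity at least 40 and at least half of replicates scoring 40 or more; inconclusive = only one of the two criteria met; inactive = mean below 40 and under half of replicates reaching 40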;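 also: 0% = median of neutral control wells and 100% = median of positive control wells; inhibitors cause a drop in the FAM fluorescence signal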
# DENV2 CPE rescue = inhibitors of DENV2 cytopathic effect, primary screen, cell-based, plate reader, single concentration | DENV2-infected cells, cytopathic effect rescue | CPE inhibition, % at 9.99 µM | 350,000 tested, 1.7% active; in the data active = CPE inhibition above about 20%, passing the limit was not always enough; inconclusive = no clear call, values can overlap the other calls; tested in BHK-21 cells;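 also: 0% = median of neutral control wells and 100% = median of positive control wells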
# GSIS activator = GLuc luminescence reporter in INS-1E cells, primary screen for activators of glucose-dependent secretion of insulin; 370,000 tested, 0.61% active; AID 743287, 2014; activation, % at 16.6 µM; INS-1E GLuc reporter insulin secretion, 2-3 h;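 active = lowest replicate activation of at least 40%, so every replicate reaches that level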;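 also: 0% = median of neutral control wells and 100% = median of IBMX positive control wells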
# AF4-AF9 inh = inhibitors of AF4 peptide binding to AF9, primary screen, biochemical, AlphaScreen, biotin-AF4 peptide, FLAG-AF9, single point. Protein AF-9 (Homo sapiens), P42568. inhibition, % at 10 µM. 350,000 tested, 0.47% active;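 active = every replicate reaching a set inhibition limit, whatever the replicate mean, cut at about 25% in these data; inconclusive = mean inhibition reaches that limit but some replicates miss it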;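 also: 0% = plate neutral control median and 100% = total signal loss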
# Target sequence (P42568 whole entry, looked up): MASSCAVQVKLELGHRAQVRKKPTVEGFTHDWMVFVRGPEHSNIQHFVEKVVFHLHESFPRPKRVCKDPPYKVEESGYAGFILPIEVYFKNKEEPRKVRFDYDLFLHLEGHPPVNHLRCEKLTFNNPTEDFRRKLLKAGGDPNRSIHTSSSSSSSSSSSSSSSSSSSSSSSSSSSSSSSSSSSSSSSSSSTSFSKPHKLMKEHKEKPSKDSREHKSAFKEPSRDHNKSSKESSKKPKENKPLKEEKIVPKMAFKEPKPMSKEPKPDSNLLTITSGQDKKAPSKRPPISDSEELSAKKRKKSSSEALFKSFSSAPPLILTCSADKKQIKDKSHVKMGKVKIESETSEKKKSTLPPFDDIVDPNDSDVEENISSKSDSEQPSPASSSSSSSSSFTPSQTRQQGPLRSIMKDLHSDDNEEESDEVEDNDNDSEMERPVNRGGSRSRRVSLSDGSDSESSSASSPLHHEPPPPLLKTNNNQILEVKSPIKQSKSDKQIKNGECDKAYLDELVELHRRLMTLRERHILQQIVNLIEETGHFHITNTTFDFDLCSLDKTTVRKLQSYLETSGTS
# RAD52 anneal inh = RAD52 DNA annealing inhibitors, primary screen, biochemical, FRET, single point, set 2. 360,000 tested, 0.46% active. inhibition, % at 18.7 µM. DNA repair protein RAD52 homolog (Homo sapiens), P43351. recombinant RAD52 DNA annealing, FRET fluorescence;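 active = every replicate showing at least 50% inhibition; inconclusive = mean inhibition at least 50% but not in every replicate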
# * = called active by the depositor; ? = inconclusive; nt = no result shown. Only some compounds are listed: those with a hit (about 3.1% of all), similar ones and a draw of the others.
SMILES,dFosB activator,RAD54 inh,DENV2 CPE rescue,GSIS activator,AF4-AF9 inh,RAD52 anneal inh
COc1ccc(C(C(=O)NCc2ccccc2)n2c(-c3ccccn3)nc3ccccc32)cc1 (stereo not drawn),nt,nt,-11.0,-10.4,-2.0,-2.6
NC(=O)Cn1c(O)c(N=NC(=O)CNC(=O)/C=C/c2ccccc2)c2ccccc21,18.2*,4.3,-2.3,35.8,-1.7,-3.4
N#CC(C(=O)c1ccco1)c1ccccn1 (stereo not drawn),-0.7,-2.7,nt,42.5*,nt,nt
O=C(C[C@@H]1C=C[C@@H](NS(=O)(=O)c2ccc(F)cc2)[C@H](CO)O1)NCCN1CCCCC1,nt,5.8,5.4,16.6,-1.2,13.2
CCOC(=O)c1cnc2ccc(OCC)cc2c1N1CCN(c2ccccc2)CC1,-12.0,2.5,nt,71.0*,nt,nt
CN1C(=O)c2cc(NC(=O)Nc3ccccc3F)ccc2OC[C@H]2O[C@@H](CC(=O)NCc3ccc(-c4ccccc4)cc3)CC[C@H]21,nt,8.5,48.3*,9.0,-2.3,-19.3
NC(=O)C1CCN(c2nc(-c3cccc(N)c3)cs2)CC1,-5.0,4.1,nt,2.1,nt,nt
COc1ccc(-c2nc3c(C)cc(Br)cn3c2Cc2cccc(F)c2)cc1OC,nt,-2.2,89.3*,-4.1,0.8,-19.9
CCOc1nc(NC(=O)NS(=O)(=O)c2cccc(Cl)c2)nc(-c2ccccc2)n1,0.9,-5.5,-4.5,71.3*,2.2,-3.1
O=C1CCC(=O)N[C@@H](c2ccccc2)C/C=C\CCN1,nt,nt,nt,5.6,nt,nt
CC1(C(=O)NS(=O)(=O)Cc2cccc(Cl)c2)CCN1C(=O)c1ccc(C2CCCCC2)cc1 (stereo not drawn),nt,9.8,89.8*,14.0,0.1,-11.6
O=C(Nc1ccncc1)c1ccc2c(c1)S(=O)(=O)c1ccccc1C2=O,1.9,4.0,53.0*,5.2,0.7,-9.1
NC(=O)C1CCN(c2nc(-c3ccccc3)nc3c2oc2ccccc23)CC1,-2.6,-15.6,nt,-8.2,nt,nt
Cc1cc2c(cc1S(=O)(=O)N1CCN(c3cccc(C(F)(F)F)c3)CC1)OCC(=O)N2,9.7,-4.1,31.6*,3.1,1.1,-3.7
O=C(NCC[C@H]1CC[C@H](NC(=O)C2CCC2)[C@H](CO)O1)c1cc(Cl)cc(Cl)c1,nt,-3.7,-3.0,-13.2,-2.4,-9.2
C[C@@H]1CCCCO[C@H](CN(C)Cc2ccc(Cl)c(Cl)c2)[C@@H](C)CN([C@@H](C)CO)C(=O)c2cc(N(C)C)ccc2O1,nt,-5.0,14.9,-7.4,60.8*,-24.7
CC(C)(NC(=O)c1ccccc1)c1nc2ccccc2s1,-2.3,-3.6,109.1*,10.2,-7.9,-7.0
C[C@H]1CN([C@@H](C)CO)C(=O)c2cccc(N(C)C)c2O[C@@H]1CN(C)Cc1ccncc1,nt,0.0,-8.6,5.5,-1.0,-6.9
O=C(C[C@@H]1CC[C@H]2[C@@H](COC[C@@H](O)CN2Cc2nccs2)O1)NCc1ccccc1,nt,-12.9,-4.7,6.0,1.9,-17.5
N#Cc1ccc(Oc2ccc(-c3cnc4ccccc4n3)cc2)cc1C#N,-3.3,-4.7,nt,11.0,nt,nt
CN1C(=O)c2cc(NC(=O)c3cccc(F)c3)ccc2OC[C@H]2O[C@@H](CC(=O)N3CCc4ccccc4C3)CC[C@H]21,nt,0.0,31.5*,-19.6,0.1,-2.8
OC[C@@H]1[C@H]2c3ccccc3OC1(CO)N=C1SCc3ccccc3CN12,nt,5.5,1.9,nt,3.3,18.3
C[C@@H]1CCCCO[C@@H](CN(C)C(=O)Cc2ccccc2)[C@@H](C)CN([C@H](C)CO)C(=O)c2cc(NS(=O)(=O)c3ccc(F)cc3)ccc2O1,nt,nt,-8.7,-1.0,0.1,-12.1
Cc1ccc(C)c(C(=O)NCCN(C)C)c1,1.3,-6.2,nt,nt,nt,nt
COc1cccc(C2c3[nH]c4ccccc4c3C[C@H]3C(=O)N(c4ccccc4C(=O)N4CCC(C(=O)O)CC4)C(=O)N23)c1 (stereo partly drawn),-7.0,-14.2,82.7*,-15.7,1.5,-24.4
